Screens: PubChem, National Center for Advancing Translational Sciences (NCATS)
MCF10A rereplic – inducers of DNA re-replication in MCF 10A breast cells | MCF 10A DNA re-replication, Hoechst nuclear intensity, 48 h | Potency, µM (highest dose often 46.1 µM), for the others: at the top dose activity, positive = re-replication, usual class: activators | 350,000 compounds, 2.9% hits | AID 624296; further: % of control where 0% means no effect; nearly all actives have a fitted effect of over 50% in size
KB-3-1 tox – KB-3-1 parental cell cytotoxicity; Potency, µM (doses to about 46.1 µM), hits mostly cytotoxic; AID 1347075; 400,000 compounds, 1.4% hits; KB-3-1 viability, CellTiter-Glo ATP luminescence, 72 h; further: on the % scale 0 is the no-effect control and ±100 the full control effect; nearly all actives have a fitted effect of over 60% in size
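Luminescent ATP read-out (CellTiter-Glo) measures survival of drug-naive KB-3-1 cells after 72 h compound exposure at 37 °C. Titration series was screened from lowest to highest concentration, with DMSO vehicle plates as background controls.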
PTAP TSG101 blk – blocks PTAP/TSG101 interaction to inhibit HIV-1 budding | Q99816 | Fluorescence polarization, FITC-PTAP peptide / Tsg101 binding | Potency, µM (titrated, usually from 115 µM), for the others: top-dose activity change, negative = inhibition, most hits filed as inhibitors | 340,000 tested, under 10 active | AID 493005; active means well fitted inhibition curve with a large enough effect in the main read-out, with a control signal flat, not every such curve was filed as active; inconclusive means small, poorly fitted or top-dose-only effect, or effect the other way, or a change in a side signal; inactive means no such curve, though single readings can be large or run the other way; further: % of control where 0% means no effect
Target sequence (Q99816 whole entry, looked up): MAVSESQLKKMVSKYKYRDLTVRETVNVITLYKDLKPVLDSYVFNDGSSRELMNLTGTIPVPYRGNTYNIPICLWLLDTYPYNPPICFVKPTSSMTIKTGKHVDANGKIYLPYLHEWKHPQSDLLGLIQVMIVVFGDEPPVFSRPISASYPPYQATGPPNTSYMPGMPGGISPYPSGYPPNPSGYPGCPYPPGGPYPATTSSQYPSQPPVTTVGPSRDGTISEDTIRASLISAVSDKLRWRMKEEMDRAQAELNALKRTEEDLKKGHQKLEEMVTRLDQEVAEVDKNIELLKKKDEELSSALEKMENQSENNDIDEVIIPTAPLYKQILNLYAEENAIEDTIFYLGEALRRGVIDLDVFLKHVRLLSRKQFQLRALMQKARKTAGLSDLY
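Steps: Tsg101 binding domain dispensed (10 uM final), compounds pinned in DMSO, FITC-labeled PTAP-motif peptide added (50 nM final); after 20 min binding at room temperature, polarization measured.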
SW480 rereplic – induces DNA re-replication in SW480 colon adenocarcinoma cells; SW480 DNA re-replication, Hoechst DNA content imaging, 48 h; Potency, µM (series often up to 46.1 µM), inactives show at the highest dose re-replication activation, most hits filed as activators; 340,000 compounds, 1.8% hits; AID 624297; further: % of control where 0% means no effect; nearly all actives have a fitted effect of over 55% in size
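Image-based DNA-content assay: after two days of treatment, nuclei were labelled with the DNA dye Hoechst and imaged, and hits were compounds raising the count of nuclei showing high fluorescence intensity.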
KB-V1 MDR tox – kills drug-selected multidrug resistant KB-V1 cells | KB-V1 MDR cells viability, CellTiter-Glo, 72 h | Potency, µM (top dose mostly 46.1 µM), hits mostly cytotoxic | 400,000 compounds, 3.4% hits | AID 1347076; further: on the % scale 0 is the no-effect control and ±100 the full control effect; nearly all actives have a fitted effect of over 60% in size
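Following 72 h at 37 degrees C with compound, KB-V1 cell viability was read by CellTiter-Glo luminescence, medium being phenol-red-free DMEM plus 10% FBS; concentration-response parameters came from normalized, curve-fitted qHTS data.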
RGS4 inhibitor – human RGS4 inhibition | P49798 | 390,000 compounds, 0.039% hits | Potency, µM (titrated, usually from 114 µM), for the others: at the top dose activity change, negative = inhibition, hits mostly inhibitors | Transcreener GDP fluorescence polarization, RGS4-accelerated GTP hydrolysis; further: on the % scale 0 is the no-effect control and ±100 the full control effect; nearly all actives have a fitted effect of over 75% in size
Target sequence (P49798 whole entry, looked up): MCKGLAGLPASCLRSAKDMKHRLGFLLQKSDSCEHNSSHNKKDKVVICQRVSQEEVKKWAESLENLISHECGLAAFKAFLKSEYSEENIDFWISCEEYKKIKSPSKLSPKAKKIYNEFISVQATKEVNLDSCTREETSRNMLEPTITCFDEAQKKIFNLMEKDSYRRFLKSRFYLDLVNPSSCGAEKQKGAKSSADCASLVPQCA
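MLSMR compounds (23 nl, pin-transferred) preincubated 10 min at room temperature with a 500nM (2x) first reagent, then RGS4 at 900nM (2x) plus Transcreener GDP mix added; fluorescence polarization (620/688 nm) read before and after 90 min at 30 °C.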
Numbers without * were called inactive; i = inactive; u = inconclusive; x = no result given; [ ] = dose if it differs, or a comment. Rows were chosen to be rich in hits. Some 6.6% of all compounds tested hit in one or more screens of this group. Unless noted, the call rests on the fitted dose curve; in most records, active means well fitted curve in the direction sought with a large enough effect; inconclusive means small, poorly fitted or top-dose-only effect, or another doubt; inactive means no such curve, though single readings can be large; an effect the other way counts as inactive or inconclusive. Potency means the concentration at half of the fitted maximal effect.

SMILES | MCF10A rereplic | KB-3-1 tox | PTAP TSG101 blk | SW480 rereplic | KB-V1 MDR tox | RGS4 inhibitor
O=C1Nc2cc(C(=O)NCCCN3CCCC3)ccc2S/C1=C/c1ccccc1F | u | i | -4% | 18µM* | i | -33%
CCCCc1nc2ccccc2n1CC(=O)N(COCC)c1c(C)cccc1CC | x | i | x | x | i | -21%
Cc1cccc(COc2ccc(/C=N/NC(=O)c3nnn(-c4nonc4N)c3COc3ccc(F)cc3)cc2)c1 | 15µM* | u | 0% | u | i | 14%
CCN(CC)S(=O)(=O)c1ccc(NC(=O)[C@H](CSCc2ccccc2)N2Cc3ccccc3C2=O)cc1 | x | x | x | x | x | 13%
O=C(Nc1ccc(F)cc1)N(Cc1ccco1)Cc1cc2cc3c(cc2[nH]c1=O)OCO3 | 18µM* | i | -10% | 5% | i | -7%
O=C(CCCCn1c(=O)c2ccccc2n(CC(=O)Nc2ccccc2)c1=O)NCc1ccccc1Cl | x | i | x | x | u | -5%
Brc1ccc(-c2nnc3c4ccccc4nc(N4CCOCC4)n23)cc1 | 3% | i | -7% | -14% | 2.6µM* | 13%
c1ccc(-c2nc(N3CCCCCC3)c3ccccc3n2)nc1 | u | 3.7µM* | -3% | 15% | u | 4%
O=C(Nc1cccc(C(F)(F)F)c1)N1CCC(c2nc(-c3ccc(F)cc3)no2)CC1 | u | i | x | 8% | 2.6µM* | 14%
Cc1ccc([N+](=O)[O-])cc1S(=O)(=O)NCCc1c(C)[nH]c2c(C)cccc12 | 13% | i | -4% | -5% | i | -21%
CCOc1ccc(NC(=O)C2CCCN(c3nnc(-n4c(C)ccc4C)s3)C2)cc1 (stereo unspecified) | x | x | x | x | x | -18%
COc1ccc(-c2csc3ncnc(N4CCN(c5ccccc5Cl)CC4)c23)cc1 | 18µM* | u | 5% | u | u | -12%
Cc1cc(NC(=O)CSc2nc(-c3ccco3)cc(C(F)(F)F)n2)no1 | 3.3µM* | 0.82µM* | 2% | 0.73µM* | u | -16%
CCOC(=O)c1cccc(NS(=O)(=O)c2ccc3[nH]c4c(c3c2)CCCC4)c1 | x | i | x | x | i | -5%
CCOC(=O)n1c(=O)oc2cc(S(=O)(=O)N3CCCCC3)ccc21 | u | i | -6% | -6% | 23µM* | -35%
Cc1ccc2c(c1)c(=O)c1ccccc1n2CCCC(=O)Nc1c(F)cccc1F | x | i | x | x | i | 19%
CC1=C(C(=O)Nc2cccnc2)C(c2cccc(F)c2)n2nc(SCc3ccccc3)nc2N1 (stereo unspecified) | x | i | x | x | i | -21%
O=C(NCc1ccccc1)N1CCn2c(nc3ccccc32)C1 | -1% | i | x | 1% | 18µM* | 35%
COc1ccc(/C=C/C(=O)NC(=S)NCCc2ccc(OC)c(OC)c2)cc1 | u | i | 0% | 10µM* | u | -5%
CCOC(=O)c1[nH]c(C)c(CCC(=O)NCc2ccc(C)cc2)c1C | x | i | x | x | i | -7%
Cc1cc(NC(=O)CCSc2nc(-c3ccco3)cc(C(F)(F)F)n2)no1 | -11% | i | 1% | -31% | i | 2%
CN(Cc1cnc2nc(N)nc(N)c2n1)c1ccc(C(=O)NC(CCC(=O)O)C(=O)O)cc1 (stereo unspecified) | 9% | 0.0052µM* | -11% | 12% | u | 6%
Cc1cccc(CS(=O)(=O)c2ncc(Cl)c(C(=O)Nc3c(C)cccc3C)n2)c1 | u | u | -1% | u | u | u
Cc1nc(N2CCOCC2)c2c(C)c(C(=O)Nc3ccc(F)cc3Cl)sc2n1 | -5% | i | 0% | -4% | i | -44%
COc1ccc(-c2cc(NC=O)c3ncc(-c4cccc(OC)c4)n3c2)cc1 | x | 6.5µM* | x | x | 7.3µM* | x
SMILES | MCF10A rereplic | KB-3-1 tox | PTAP TSG101 blk | SW480 rereplic | KB-V1 MDR tox | RGS4 inhibitor
C=CCOc1ccc2nc(NC(=O)OC)[nH]c2c1 | 1.5µM* | 0.65µM* | -3% | 1.3µM* | 1.2µM* | -20%
Cc1ccc2c(c1)c1c(c(=O)n(-c3ccccc3C)c(=O)n1Cc1cccc(F)c1)n2C | x | u | x | x | i | 18%
CN(c1ccccc1)c1nc(N)c(C#N)c(CC#N)c1C#N | 10% | 15µM* | -1% | 1% | 7.3µM* | -7%
CN(C)/N=C/C=C1\CCC/C(=C/c2cccs2)C1=O | 23µM* | i | 1% | u | u | u
CCOc1ccc(CNC(=O)c2cccc(NC(=O)N3CCSc4ncccc43)c2)cc1OC | x | i | x | x | i | 15%
O=C(C[n+]1cccc2cc(Cl)ccc21)c1ccc(I)cc1 | x | u | x | x | i | x
CN(C)CCCN(C(=O)CCc1ccccc1)c1nc2ccc(Br)cc2s1 | u | u | -2% | 0% | 23µM* | 19%
Nc1c(-c2nc(-c3ccncc3)no2)nnn1CC(=O)Nc1ccccc1 | x | x | x | x | x | 8%
O=C(NCc1cccc(Br)c1)c1cnn(-c2ccc(F)cc2)c1-n1cccc1 | x | i | x | x | u | -8%
O=[N+]([O-])CC(c1ccccc1)c1c[nH]c2ccccc12 (stereo unspecified) | 15µM* | 16µM* | -6% | 169% | u | -13%
CN1CCc2c(sc3c2C(=O)NC(c2cn(Cc4ccccc4)c4ccccc24)N3)C1 (stereo unspecified) | u | 9.2µM* | 2% | u | 15µM* | -43%
N=c1c2c(-c3ccccc3)c(-c3ccccc3)n(Cc3ccco3)c2ncn1CCO | 10µM* | i | 0% | -5%[9.22 µM] | i | -20%[11.4 µM]
CC(Sc1nc2ccccc2n1C)C(=O)NC(c1ccccc1)c1ccccc1 (stereo unspecified) | u | i | -7% | u | 8.2µM* | -12%
Sc1oc(-c2ccccc2)cc1C=Nc1ccccc1 | u | i | 50% | 13µM* | i | -41%
CCCc1cc(=O)[nH]c(SCC(=O)N2N=C(c3ccc(Cl)cc3)CC2c2ccco2)n1 (stereo unspecified) | u | u | -5% | -8% | 21µM* | -32%
O=C(Nc1ccc(F)cc1)c1nc(S(=O)(=O)Cc2ccccc2)ncc1Cl | 6% | 5.2µM* | -2% | 4% | u | u
NC(=S)N/N=C/c1ccc(C(F)(F)F)cc1 | u | 23µM* | -6% | x | 5.8µM* | -21%
